Assay results taken from PubChem BioAssay (NCATS).
Records with an inconclusive call do not appear. The source made the active and inactive calls. Calls come from the whole dose curve; as a rule, active = well fitted curve in the direction sought with a large enough effect; inconclusive = small, poorly fitted or top-dose-only effect, or another doubt; inactive = no such curve, though single readings can be large; an effect the other way counts as inactive or inconclusive.

Tests used:
[1] = tested on: Zika virus NS2B-NS3 protease (linked construct); assay: Primary screen NINDS Rhodamine qHTS for Zika virus inhibitors (AID 1347160); note: nearly all actives have a fitted effect of over 55% in size; note: potency is the fitted concentration of half-maximal effect
Summary of the method: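 Aprotinin served as in-plate control. Conditions: 25 nM linked NS2B-NS3, pH 8.0 Tris buffer, titrated compounds, 15 min preincubation and 15 min reaction with 1.5 microM Rhod110 substrate at room temperature.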

[2] = UWB1.289 Cancer Cell Toxicity qHTS against the NCATS CANVASS Library (AID 1347347); note: nearly all actives have a fitted effect of over 60% in size; note: potency is the fitted concentration of half-maximal effect
Summary of the method: (§1)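 Quantitative HTS format: an 11-concentration series was applied to 1000 cells/well following a 4-hour attachment. Cultures ran 72 hours before ATP luminescence detection by CellTiter-Glo.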

[3] = Panc-1005 Cancer Cell Toxicity qHTS against the NCATS CANVASS Library (AID 1347349); note: nearly all actives have a fitted effect of over 60% in size; note: potency is the fitted concentration of half-maximal effect
Summary of the method: as §1

[4] = SW1088 Cancer Cell Toxicity qHTS against the NCATS CANVASS Library (AID 1347350); note: nearly all actives have a fitted effect of over 75% in size; note: potency is the fitted concentration of half-maximal effect
Summary of the method: as §1

[5] = U-118MG Cancer Cell Toxicity qHTS against the NCATS CANVASS Library (AID 1347351); note: potency is the fitted concentration of half-maximal effect
Summary of the method: as §1

[6] = UWB1.289-WTBRCA1 Cancer Cell Toxicity qHTS against the NCATS CANVASS Library (AID 1347354); note: potency is the fitted concentration of half-maximal effect
Summary of the method: (§2)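 1000 cells/well, 4 h pre-incubation 37 °C/5% CO2; 11-pnt titration; 72 h; CellTiter-Glo 15 min RT, luminescence.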

[7] = tested on: NAD(P)H diaphorase (Clostridium kluyveri); assay: Diaphorse counterscreen qHTS: Assay Interference Panel against the NCATS CANVASS Library (AID 1347362)
Summary of the method: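 Clostridium kluyveri diaphorase in PBS + 0.01% Tween-20 preincubated 15 min with compounds. Resazurin and NADH then added for 5 min at room temperature in the dark; resorufin fluorescence read (ex 525, em 598).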

[8] = KB-8-5-11 Cancer Cell Toxicity qHTS against the NCATS CANVASS Library (AID 1347364); note: nearly all actives have a fitted effect of over 75% in size; note: potency is the fitted concentration of half-maximal effect
Summary of the method: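 CellTiter-Glo luminescence after 72 h exposure; 500 KB-8-5-11 cells/well, DMEM/10% FBS, 37C, 5% CO2; compounds in 11-pt qHTS. Follow-up confirmation included medium with 1uM tariquidar.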

[9] = biological target: Nuclear receptor subfamily 1 group I member 3 (Homo sapiens) (UniProt Q14994); assay: qHTS for Constitutive Androstane Receptor (CAR) Antagonist screened against the NCATS CANVASS Library (AID 1347372); note: potency is the fitted concentration of half-maximal effect
Chain of Nuclear receptor subfamily 1 group I member 3 (Homo sapiens) (Q14994 whole entry, looked up): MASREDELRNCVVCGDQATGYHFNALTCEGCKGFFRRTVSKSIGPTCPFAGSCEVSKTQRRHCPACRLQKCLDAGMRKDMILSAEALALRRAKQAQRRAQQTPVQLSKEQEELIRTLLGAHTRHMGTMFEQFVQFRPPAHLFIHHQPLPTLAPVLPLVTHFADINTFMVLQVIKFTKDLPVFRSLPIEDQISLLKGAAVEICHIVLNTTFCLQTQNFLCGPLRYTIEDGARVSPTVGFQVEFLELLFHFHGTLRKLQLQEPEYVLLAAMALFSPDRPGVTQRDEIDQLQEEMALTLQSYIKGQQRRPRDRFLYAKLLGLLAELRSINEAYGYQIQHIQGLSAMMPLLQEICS
Summary of the method: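 Luminescence readout (ONE-Glo, 30 min RT) of CYP2B6-2.2kb reporter in HepG2-hCAR cells after 24hr, 37C treatment with compound against 50 nM CITCO; CellTiter-Fluor viability read beforehand.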

[10] = qHTS for Hypoxia signaling pathway (HIF-1) antagonists against the NCATS CANVASS Library (AID 1347374); note: nearly all actives have a fitted effect of over 60% in size; note: potency is the fitted concentration of half-maximal effect
Summary of the method: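 Beta-lactamase reporter under HRE control in ME-180 cells; CoCl2 stimulus (60 uM solution as added), compounds 11-pt qHTS, 17 h 37C. CCF4 dye 2 h RT, 460/530 nm emission. CellTiter-Glo viability in same wells.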

[11] = DH5-alpha competent E. coli microbial cell viability qHTS against the NCATS CANVASS Library (AID 1347377); conditions: outcome: dose series up to 46.1 µM unless noted
Summary of the method: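 Luminescent ATP read-out (BacTiter-Glo, 20 min RT) after overnight 37C culture of DH5-alpha E. coli with compounds; daunomycin control at 0.2 nM–9.2 uM final.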

[12] = qHTS for H2AX Agonists against the NCATS CANVASS Library (AID 1347378)
Summary of the method: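 CHO-K1 cells were plated overnight at 37C, then exposed to compounds (concentration series, 0.76% DMSO final) for 3 hr at 37C. Lysates received Eu-cryptate anti-pH2AX (S139) and d2 anti-H2AX antibodies; after 24 hr at room temperature, TR-FRET 665/620 nm ratio was read.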

[13] = qHTS for Activators of p53 Stress Response Pathway screened against the NCATS CANVASS Library (AID 1347388)
Summary of the method: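 p53RE-bla HCT-116 cells (4000/well) were pre-incubated for 5 h, then treated with compound (11 points) for 16 h at 37C. After 2 h with CCF4, the 460/530 nm ratio gave reporter activation; CellTiter-Glo measured viability.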

[14] = qHTS assay for small molecule disruptors of mitochondrial membrane potential screened against the NCATS CANVASS Library (AID 1347389); note: nearly all actives have a fitted effect of over 60% in size; note: potency is the fitted concentration of half-maximal effect
Summary of the method: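 Red/green fluorescence ratio read-out: J-aggregates ex 540/em 590 nm, monomers ex 490/em 535 nm. HepG2, 1 hr compound treatment, then 30 min Mito-MPS dye at 37C. 11-pt qHTS concentration series.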

[15] = Secretion counterscreen for inhibitors of the SERCaMP assay screened against the NCATS CANVASS Library (AID 1347390);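 note: light from luciferase secreted into medium read as a measure of general secretion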; note: potency is the fitted concentration of half-maximal effect
Summary of the method: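 SH-SY5Y cells expressing constitutively secreted GLuc, 1000 cells/well, attached 4 h at 37C, then exposed to compounds (0.001 - 77 uM, 11-pnt series) for 20 h. Coelenterazine added; luminescence read to flag secretory-pathway interferers.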

[16] = qHTS for activators of dead-cell proteases activity screened against the NCATS CANVASS Library (AID 1347392);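 note: luminescence from protease leaking out of membrane-damaged cells cleaving impermeant substrate; rising signal means more cytotoxicity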
Summary of the method: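 HepG2, 2000 cells/well, 18 h attach; cpd 11-pt, 5 h 37C 5% CO2; CytoTox-Glo (AAF-aminoluciferin) 15 min RT; luminescence read.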

[17] = qHTS for inhibitors of Wild type Zika virus screened against the NCATS CANVASS Library (AID 1347396);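 note: ATP luminescence of surviving cells so rescue from viral cell killing; series mostly up to about 46 µM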
Summary of the method: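 Vero 766 cells, 1000/well, o/n attach; cpds pin-transferred (11-pt qHTS); WT Zika added; 72 h, 37C, 5% CO2; CellTiter Glo lumi. Uninfected + vehicle = 100% inhibition.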

[18] = A2780 Cisplatin Sensitive Ovarian Cancer Cell Toxicity qHTS against the NCATS CANVASS Library (AID 1347353); note: nearly all actives have a fitted effect of over 60% in size; note: potency is the fitted concentration of half-maximal effect
Summary of the method: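 750 cells/well, 4 h settle; 11-pt cpd titration; 72 h, 37 °C, 5% CO2; ATPLite 10 min RT; luminescence read.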

[19] = SDT Cancer Cell Toxicity qHTS against the NCATS CANVASS Library (AID 1347365); note: nearly all actives have a fitted effect of over 60% in size; note: potency is the fitted concentration of half-maximal effect
Summary of the method: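 Luminescent ATP read-out (CellTiterGlo) after 72 hr compound exposure of dog glioma SDT cells, 500 per well. Eleven-point titrations; bortezomib titration run alongside as control.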

[20] = HEK-293 Cancer Cell Toxicity qHTS against the NCATS CANVASS Library (AID 1347355); note: nearly all actives have a fitted effect of over 65% in size; note: potency is the fitted concentration of half-maximal effect
Summary of the method: as §2

Measured: Potency

C=C1C(=O)C[C@H]2C[C@@H]1[C@]2(C)CCC=C(C)C
active: [1] 17.5 µM
inactive: [2] | [3] | [4] | [5] | [6] | [7] | [8] | [9] | [10] | [11] | [12] | [13] | [14] | [15] | [16] | [17]

CC(C)=CCC/C(C)=C/Cc1c(O)c(CC=C(C)C)c(O)c2c(=O)c3cc(O)ccc3oc12
active: [1] 9.84 µM | [2] 8.38 µM | [3] 14.9 µM | [4] 9.43 µM | [5] 21.1 µM | [18] 14.8 µM | [6] 14.9 µM | [19] 20.9 µM | [14] 1.86 µM
inactive: [7] | [9] | [11] | [15]

C1=C2CCCN[C@@H]2[C@@H]2CCN3CCCC[C@@H]3[C@H](C1)C2
inactive: [1] | [2] | [3] | [4] | [5] | [18] | [6] | [20] | [7] | [8] | [19] | [9] | [10] | [11] | [12] | [13] | [14] | [15] | [16] | [17]

C[C@@H](O)[C@H]1OC(=O)C=C2[C@]3(C)[C@H]4[C@H](OC(=O)[C@@]4(C)[C@@H](O)[C@H]4O[C@H]43)[C@H]3O[C@@]231
inactive: [1] | [7] | [11] | [14] | [16]
active: [2] 2.65 µM | [3] 2.11 µM | [18] 0.833 µM | [20] 1.48 µM | [8] 1.48 µM | [19] 1.18 µM | [9] 5.24 µM | [10] 1.49 µM | [15] 3.84 µM

COc1ccc(/C=C2\COc3cc(O)ccc3C2=O)cc1
active: [1] 22 µM | [18] 14.8 µM | [14] 20.9 µM
inactive: [2] | [6] | [7] | [9] | [11] | [12] | [15] | [16]

C/C(=C\[C@H](C)C(=O)CCCC1CC(=O)NC(=O)C1)[C@@H]1OC(=O)/C=C/CC/C=C/C[C@@H](O)[C@@H]1C
active: [1] 17.5 µM | [2] 2.11 µM | [3] 1.88 µM | [18] 0.833 µM | [20] 1.87 µM | [19] 0.935 µM | [9] 3.71 µM | [10] 1.06 µM | [15] 3.84 µM
inactive: [7] | [11] | [13] | [14] | [16] | [17]
